Growth data for 40 compounds are collected here from PubChem BioAssay (NCI).

This is part of a sample that, as a whole, favours compounds with a hit. Of some 83,000 tested, about 20% had one in any assay.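 A percent growth of 40 corresponds to 60% growth inhibition; 0 means no net growth; -100 means all cells died. Active threshold: below 10.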 Values without a mark were called inactive. The source made the active and inactive calls.

In this assay the test system is HL-60(TB) leukemia. The assay is described as follows: NCI-60 one-dose screen, 48 h (100 = growth as untreated, 0 = no growth, -100 = all killed). Particulars: 10 µM unless noted.
Regarding `O=c1[nH]c2ccccc2cc1CSc1ccccc1Nc1nccc(-c2ccc(Cl)cc2)n1`, the growth was 102%.

For the compound `C#C[C@]1(O)CC[C@H]2[C@@H]3CC=C4c5sc(Nc6cccc(Cl)n6)nc5CC[C@]4(C)[C@H]3CC[C@@]21C`, the growth is -15.6% (active).

For the compound `C=CCn1c(SCC(=O)Nc2ccc(C(=O)/C=C/c3cc(OC)c(OC)c(OC)c3)cc2)nnc1-c1c[nH]c2ccccc12`, the growth is -15.1% (active).

In the case of `N#Cc1c(NC(=O)c2ccccc2C(F)(F)F)sc2c1CCC(=O)C2`, the growth was 3.87% (active).

As to `O=C(Nc1nc2ccc(O)cc2s1)c1cccc(C(F)(F)F)c1`, the growth is 18.3%.

With `O=C1Nc2ccc(Cl)cc2/C1=C/c1ccc(OCc2ccc(Br)cc2F)cc1`, the growth is 98%.

In the case of `CCOC(=O)Nc1cccc(-n2cnc3cc(-c4ccc(O)cc4)ccc32)c1`, the growth is 2.92% (active).

Consider `CC(C)(C)c1cc(NC(=O)Nc2ccc(-c3cn4c5c(sc4n3)CCc3cn(CCCN4CCCCC4)cc3-5)cc2)no1`, for which the growth is -18.9% (active).

With `CC1(C)CC[C@]2(C(=O)O)CC[C@]3(C)C(=CC[C@@H]4[C@@]5(C)CC[C@H](NOCCCN)C(C)(C)[C@@H]5CC[C@]43C)[C@@H]2C1`, the growth is 20.2%.

With `C1=CC(c2nn3c(-c4ccccc4)nnc3s2)=Cc2ccccc2O1`, the growth was 37%.

Take `O=C(CSc1nc2ccccc2c(=O)n1-c1ccccc1)Nc1ccc(S(=O)(=O)Nc2nccs2)cc1`: the growth was 78.7%.

`CN1CCN(Cc2ccc(NC(=O)c3cncc(C#Cc4cnc5ccc(NCCCO)nn45)c3)cc2C(F)(F)F)CC1`: the growth was -8.59% (active).

Consider `CN1CCN(c2ccc(NC(=O)Nc3ccc4c(ccn4-c4cccc(C(N)=O)n4)c3)cc2C(F)(F)F)CC1`, for which the growth is 66.1%.

Turning to `N#Cc1cccc(NC(=O)c2cc(-c3ccc(F)cc3F)ccc2O)c1`, the growth was -29.2% (active).

`NS(=O)(=O)c1ccc(Nc2nc(N/N=C/c3ccc4c(c3)OCO4)nc(Nc3ccccc3)n2)cc1`: the growth was 31.1%.

`CCCSc1nc(Nc2ccc(/C(C)=N\NC(N)=S)cc2)c(C#N)c(-c2ccccc2)n1`: the growth is 64%.

As to `OC1CCN(CCCOc2c3ccccc3nc3c2oc2ccc(Cl)cc23)CC1`, the growth is 14.4%.

On to `COC(=O)c1ccc(NC2=C(Cl)C(=O)c3nc(C)ccc3C2=O)cc1`, for which the growth was 21.2%.

Turning to `NC(N)=Nc1ccc(Oc2cccc(Nc3ccc(Br)c(C(F)(F)F)c3)c2)cc1`, the growth is -50.3% (active).

Turning to `C=C(C)[C@@H]1CC[C@]2(COP(=O)(OCC)OCC)CC[C@]3(C)[C@H](CC[C@@H]4[C@@]5(C)CC[C@H](OP(=O)(OCC)OCC)C(C)(C)[C@@H]5CC[C@]43C)[C@@H]12`, the growth is 16.2%.

Consider `CC(C)=CCC[C@](C)(O)[C@H]1CC[C@]2(C)[C@@H]1CC[C@@H]1[C@@]3(C)CCC(NC(=O)c4ccccc4C(=O)O)C(C)(C)[C@@H]3CC[C@]12C` (stereo not given in full), for which the growth is 90.2%.

Consider `COc1ccc(-c2c(C(N)=O)c(N)n(Cc3nc4ccccc4[nH]3)c(=O)c2C#N)c(OC)c1`, for which the growth was 106%.

Take `Fc1cccc(Cl)c1/C=N/Nc1nc(N/N=C/c2c(F)cccc2Cl)nc(N2CCCCC2)n1`: the growth is 1.27% (active).

For the compound `COc1ccc(C(=NNS(=O)(=O)c2ccc(C)cc2)c2ccccc2)cc1OC`, the growth was 96.9%.

Take `Cc1nc(N)sc1-c1csc(Nc2ccc(C(F)(F)F)cc2)n1`: the growth was 27.9%.

With `NS(=O)(=O)c1cccc(Nc2nc(SCC(=O)c3ccc(Cl)cc3)nc3ccccc23)c1`, the growth was 90.9%.

Regarding `COc1ccccc1/C=C/C(=O)c1nnn(-c2ccc(C(=O)O)cc2)c1C`, the growth is 83.2%.

For the compound `O=C1NC(=O)/C(=C/c2ccc(OCc3cc4ccccc4nc3Cl)cc2)S1`, the growth was 100%.

As to `CCCCc1nc2c(N)nc3ccccc3c2n1Cc1ccc(OC)cc1`, the growth was 31%.

On to `C=CC(=O)N1CC=C(c2cc3c(N[C@H](C)c4ccccc4)ncnc3[nH]2)CC1`, for which the growth was 104%.

With `CC(C)NC(=O)c1cc(-c2ccc(NC(=O)Nc3ccc(F)c(C(F)(F)F)c3)cc2)nc2cccnc12`, the growth is 109%.

On to `Cn1ccnc1C(=O)/C=C/c1ccc(NC(=O)c2ccc(F)cc2)cc1`, for which the growth was 11.8%.

On to `NC(=O)c1c(NC(=O)c2ccc(C(F)(F)F)cc2)sc2c1CCC(=O)C2`, for which the growth is 6.39% (active).

`Nc1cc(-c2c[nH]c3ccccc23)nc2cc(-c3c[nH]c4ccccc34)nn12`: the growth is 40.1%.

As to `CCOC(=O)c1c(NC(=O)c2cccc(C(F)(F)F)c2)sc2cc(O)ccc12`, the growth is 46.9%.

Turning to `COC(=O)Nc1ccc(-c2nc(-c3cccc(O)c3)c(-c3ccnc(Br)c3)[nH]2)cc1`, the growth was 28.1%.

As to `Fc1cc(F)cc(NNC(=S)c2ccccc2)c1`, the growth was 30.5%.

Turning to `Cc1c(Nc2nnc(SCC(=O)Nc3sc4c(c3C#N)CCCC4)s2)c(=O)n(-c2ccccc2)n1C`, the growth is 108%.

As to `CCCCCCCn1cc2c(NCCc3ccccc3)ncnc2n1`, the growth is 106%.

With `O=C(NNc1nc2cc(F)cc(F)c2n2cccc12)c1ccncn1`, the growth was -7.85% (active).
